This passage reports AC50 and outcome results from PubChem BioAssay (EPA / NIEHS).

Where “and” joins values, the source holds several entries; their conditions need not be identical. Identical values can stand only once. Records with an inconclusive call do not appear. The source holds several records for some structures; these can differ, active in one and inactive in another. Calls of active or inactive are those of the source. How the source made its calls, unless noted: active means hit-call score of the fitted dose curve at least 0.9, where 1 is the maximum; inactive means score below 0.9.

A short description of experiment [1]: CCTE_Shafer_MEA_acute_burst_number: CCTE's Neural Acute Assay for Single-Electrode Bursts, Shafer Lab (AID 2284013). In a few lines:
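Burst totals were derived with adaptive spike detection (8x rms threshold) on filtered signals from rat cortical cultures; change relative to pre-treatment baseline after 40-min compound exposure (0.03-40 uM) was fitted in the negative direction against DMSO.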

Experiment [2] is described as follows: CCTE_Shafer_MEA_acute_burst_duration_mean: CCTE's Neural Acute Assay for Mean Burst Duration, Shafer Lab (AID 2284014).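 Further: hits are decreases in mean burst duration relative to DMSO controls.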 In a few lines: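 Acute exposure of mature rat cortical networks (DIV 13 or 15) grown on microelectrode arrays to 0.03-40 uM compound. Mean burst duration compared with the 40-min pre-dose baseline over a 40-min post-dose recording at 37 C.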

A short description of experiment [3]: CCTE_Shafer_MEA_acute_per_burst_spike_number_mean: CCTE's Neural Acute Assay for Average Number of Spikes Per Burst, Shafer Lab (AID 2284015).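 Further: hits are decreases in mean spikes per burst versus baseline.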 In a few lines: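 Primary rat cortical neurons on 48-well MEA plates, treated on DIV 13 or 15 at 0.03-40 uM. Spontaneous activity recorded 40 min before and 40 min after compound at 37 C; percent change in mean spikes per single-electrode burst per well, fitted in the loss direction versus DMSO.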

A short description of experiment [4]: CCTE_Shafer_MEA_acute_interburst_interval_mean: CCTE's Neural Acute Assay for Mean Interburst Interval, Shafer Lab (AID 2284016).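 Further: percent change of mean interburst interval versus each well's own pre-dose baseline; curves fitted for decrease in interburst interval relative to DMSO.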 In a few lines:
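Primary rat cortical neurons on 16-electrode MEA wells were recorded 40 min at baseline on DIV 13 or 15, then 40 min after compound (0.03-40 uM), at 37 C. Value is percent change in mean interburst interval per well, DMSO as negative control.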

Experiment [5] can be described thus: CCTE_Shafer_MEA_acute_burst_percentage_mean: CCTE's Neural Acute Assay for Percentage of Spikes in a Burst, Shafer Lab (AID 2284017).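 On AC50: curve fitted for loss of signal so potency reflects decreased burst percentage.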 In a few lines: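 Primary rat cortical neurons on 16-electrode MEA wells; 40 min baseline recorded at DIV 13 or 15, then 40 min after compound (0.03-40 uM) at 37 C. Well-mean fraction of spikes in single-electrode bursts; percent change from baseline, DMSO as negative control.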

Experiment [6] is described as follows: CCTE_Shafer_MEA_acute_burst_percentage_std: CCTE's Neural Acute Assay for Standard Deviation of Burst Percentage, Shafer Lab (AID 2284018).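 Further: fitted in the negative direction so actives lower burst percentage SD.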 In a few lines: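 Primary rat cortical neurons on 16-electrode MEA wells were recorded 40 min at baseline (DIV 13 or 15), then 40 min after compound (0.03-40 uM), at 37 C. Well value is SD across electrodes of spikes-in-bursts/total spikes; endpoint is percent change, DMSO-referenced.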

The nature of experiment [7]: CCTE_Shafer_MEA_acute_per_network_burst_spike_number_mean: CCTE's Neural Acute Assay for Average Number of Spikes in a Network Burst, Shafer Lab (AID 2284019).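 On AC50: curve fitted for loss of signal so actives reduce spikes per network burst.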 In a few lines:
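Acute exposure of rat primary cortical networks (DIV 13/15) on MEAs; adaptive spike detection at 8x rms noise, 37 C. Percent change in spikes per network burst after 40 min with compound (0.03-40 uM), negative direction vs DMSO.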

Experiment [8] can be described thus: CCTE_Shafer_MEA_acute_per_network_burst_spike_number_std: CCTE's Neural Acute Assay for Standard Deviation of Number of Spikes in a Network Burst, Shafer Lab (AID 2284020).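 Further: fitted for decrease in spike-number SD versus DMSO so actives lower it.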 In a few lines: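 Acute MEA exposure, rat cortical neurons, 0.03-40 uM. Per-well % change versus own baseline; DMSO as negative control.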
Experiment [9] is described as follows: CCTE_Shafer_MEA_acute_per_network_burst_electrodes_number_mean: CCTE's Neural Acute Assay for Mean Number of Electrodes in a Network Burst, Shafer Lab (AID 2284021).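 Further: curves fitted for decreases only so hits reduce electrodes per burst.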 In a few lines:
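Rat primary cortical neurons on 48-well MEAs, DIV 13 or 15, were treated at 0.03-40 uM. Spikes were detected at 8x rms noise and recorded at 37 C. The mean electrodes per network burst in a 40 min exposure recording was expressed as percent change from a 40 min baseline.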

The nature of experiment [10]: CCTE_Shafer_MEA_acute_network_burst_percentage: CCTE's Neural Acute Assay for Percentage of Network Bursts, Shafer Lab (AID 2284022).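 Further: curves fitted for loss so actives lower network burst percentage.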 In a few lines: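 Rat primary cortical neuron networks on 48-well MEA plates, DIV 13 or 15, treated acutely with compound (0.03-40 uM, at least three wells). Percent of spikes within network bursts compared between 40-min recordings before and during exposure at 37 C, expressed as percent change.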

Experiment [11] is described as follows: CCTE_Shafer_MEA_acute_cross_correlation_area: CCTE's Neural Acute Assay for Area of Cross Correlation, Shafer Lab (AID 2284024).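 Further: curves fitted for loss of cross-correlation area so actives lower synchrony.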 In a few lines: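 Rat primary cortical neurons on 48-well MEA, DIV 13 or 15; compounds 0.03-40 uM. Baseline and post-exposure 40 min recordings at 37 C; percent change in area under pooled inter-electrode cross-correlation near zero lag, relative to DMSO.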

Experiment [12] in a line: CCTE_Shafer_MEA_acute_cross_correlation_HWHM: CCTE's Neural Acute Assay for Cross Correlation at Half Width at Half Maximum, Shafer Lab (AID 2284026).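 Further: hits are a decrease in cross-correlogram half width relative to DMSO.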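 On outcome: spontaneous network firing of rat primary cortical neurons on multiwell microelectrode arrays.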 In a few lines: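 Rat primary cortical neurons on 48-well MEA plates; 40-min baseline and 40-min post-exposure recordings at 37 C on DIV 13 or 15, compounds 0.03-40 uM. Spikes detected at 8x rms noise; percent change in cross-correlogram HWHM per well vs baseline.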

A short description of experiment [13]: CCTE_Shafer_MEA_dev_firing_rate_mean: CCTE's Neural Network Formation Assay for Mean Firing Rate, Shafer Lab (AID 2284031).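 On AC50: curve fitted for loss of firing so AC50 reflects decreased mean firing rate.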 In a few lines: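 Steps: seed rat cortical cells (1.5 x 10^5/well) with laminin on PEI-coated MEA; dose day 0; record DIV 5/7/9/12, full media and compound exchange after DIV 5 and 9 recordings; compute well-mean firing rate AUC.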
Experiment [14] is described as follows: CCTE_Shafer_MEA_dev_per_burst_spike_percent: CCTE's Neural Network Formation Assay for Percent of Spikes in a Burst, Shafer Lab (AID 2284032).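 On AC50: fitted as a decrease in burst spike percentage below DMSO baseline.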 In a few lines: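 Value is trapezoidal AUC over recordings on days 5, 7, 9 and 12 of the well-mean fraction of spikes falling in single-electrode bursts; rat cortical cultures exposed continuously from plating, treatment renewed DIV 5 and 9, fitted downward against DMSO.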

The nature of experiment [15]: CCTE_Harrill_HTTr_CellCount_MCF7: CCTE's Cell Proliferation Assessment for the High-Throughput Transcriptomics (HTTr) Platform, Harrill Lab (AID 2284012; active means hit-call score of the fitted dose curve at least 0.9, where 1 is the maximum;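 further: cells exposed to compound for six hours; intended direction is loss of nuclei count meaning fewer cells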). In a few lines: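 Cell count served as viability reporter: loss of Hoechst-stained nuclei, counted by high content imaging, marks decreased growth or survival. Exposure was 6 h in MCF-7 cells across eight concentrations, with DMSO as baseline.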

Experiment [16] deals with Estrogen receptor (Homo sapiens) (UniProt P03372). Put plainly: CCTE_Deisenroth_AIME_384WELL_LUC_Active: CCTE's 384-well Estrogen Receptor Transactivation Assay with AIME metabolic competence (ERTA luciferase; metabolism positive), Deisenroth Lab (AID 2284030; active means hit-call score of the fitted dose curve at least 0.9, where 1 is the maximum). In a few lines: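 Chemicals (10-point, 0.002-200 uM) were first incubated 2 hours with alginate-immobilized induced male Sprague Dawley rat liver S9. The conditioned medium was then applied to VM7Luc4E2 cells for 24 hours, with ER luciferase induction read by luminescence relative to 17beta-estradiol.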
Sequence of Estrogen receptor (Homo sapiens) (P03372 whole entry, looked up): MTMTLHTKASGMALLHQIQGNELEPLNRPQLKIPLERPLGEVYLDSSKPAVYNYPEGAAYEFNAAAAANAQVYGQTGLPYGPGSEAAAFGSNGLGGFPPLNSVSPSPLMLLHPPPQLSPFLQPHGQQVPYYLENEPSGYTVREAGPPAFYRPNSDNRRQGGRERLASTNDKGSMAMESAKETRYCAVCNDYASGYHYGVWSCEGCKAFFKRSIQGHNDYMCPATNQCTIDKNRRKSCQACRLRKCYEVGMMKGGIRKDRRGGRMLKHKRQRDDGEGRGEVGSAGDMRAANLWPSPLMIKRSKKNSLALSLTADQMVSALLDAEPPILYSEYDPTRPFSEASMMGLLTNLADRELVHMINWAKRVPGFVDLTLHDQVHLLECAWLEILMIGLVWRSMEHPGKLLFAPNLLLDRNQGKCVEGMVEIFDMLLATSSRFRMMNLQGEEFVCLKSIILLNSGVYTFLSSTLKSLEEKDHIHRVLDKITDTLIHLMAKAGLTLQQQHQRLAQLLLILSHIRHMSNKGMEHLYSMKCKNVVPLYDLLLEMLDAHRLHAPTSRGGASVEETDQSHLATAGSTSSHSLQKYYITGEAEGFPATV

Take `CC(C)(C)c1ccc(CSc2cnn(C(C)(C)C)c(=O)c2Cl)cc1`: the AC50 (as a rule, the midpoint of the concentration-response curve, whichever way the signal moves) in experiment [1] was 0.019 µM (active); in experiment [2], 5.1 µM (active); in experiment [3] it was 3.63 µM (active); in experiment [4] it was 0.492 µM (active); in experiment [5] it was 2.67 µM (active); in [7] it was 1.64 µM (active). The AC50 was 2.12 µM (active) in experiment [8]; 1.37 µM (active) in [9]; 3.29 µM (active) in [10]; 0.0277 µM (active) in experiment [11]; 4.43 µM (active) in experiment [12]; 0.00492 µM (active) in experiment [13]. Further, in [14], the AC50 is 0.00382 µM (active). Also, in [6], the compound was classed as inactive.

As for `CCOc1cc(Oc2ccc(C(F)(F)F)cc2Cl)ccc1[N+](=O)[O-]`, in experiment [15], the call was inactive. Moreover, the AC50 in experiment [13] and in experiment [14] was 12.8 µM (active) each time.

Take `O=C(O)COc1nc(Cl)c(Cl)cc1Cl`: the compound was called inactive in experiment [15] and in experiment [16].

Turning to `C=CCC1=C(C)[C@@H](OC(=O)[C@@H]2[C@@H](C=C(C)C)C2(C)C)CC1=O`, the AC50 in [1] is 4.02 µM (active); in [5] it was 36.5 µM (active); in experiment [9], 10.8 µM (active); in experiment [10], 31 µM (active); in experiment [12], 36.2 µM (active). Further, the outcome in experiment [2], in experiment [3], in experiment [4], in experiment [6], in experiment [7] and in experiment [8] was inactive. Further, the result in experiment [11], in experiment [13] and in experiment [14] was inactive.

Turning to `COC(=O)N(OC)c1ccccc1COc1ccn(-c2ccc(Cl)cc2)n1`, the AC50 is 0.0942 µM (active) in [1]; 2.16 µM (active) in [3]; 0.976 µM (active) in experiment [5]; 0.0765 µM (active) in [6]; 0.113 µM (active) in experiment [10]; 0.0374 µM (active) in [11]. For the same compound, the AC50 in experiment [12] is 1.62 µM (active); in experiment [13], 0.0796 µM (active); in experiment [14] it was 184 nM (active) and 27 nM (active). The result in experiment [2], in [4], in [7], in experiment [8], in [9] and in [16] was inactive. In addition, the outcome in experiment [13] was inactive.

`COP(N)(=O)SC` (configuration not stated): the result in experiment [1], in experiment [2], in experiment [3], in [4], in experiment [5] and in [6] was inactive. Also, the compound was called inactive in experiment [7], in experiment [8], in experiment [9], in [10], in [11] and in experiment [12]. Moreover, the result in experiment [16], in experiment [13] and in experiment [14] was inactive.

As for `Cc1ccc(-c2c(Cl)nc(C#N)n2S(=O)(=O)N(C)C)cc1`, the result in experiment [1], in experiment [2], in experiment [3], in experiment [5], in experiment [6] and in experiment [7] was inactive. Further, the outcome in [8], in [9], in experiment [10], in [11] and in [12] was inactive. For the same compound, the AC50 is 6.03 µM (active) in [4], 18 µM (active) in experiment [13] and 18.3 µM (active) in experiment [14].

Turning to `COc1cnc(OC)n2nc(NS(=O)(=O)c3c(OCC(F)F)cccc3C(F)(F)F)nc12`, the call in experiment [15] was inactive. In experiment [16], the AC50 is 21.2 µM (active).

As for `C=CC1(C)OC(=O)N(c2cc(Cl)cc(Cl)c2)C1=O` (configuration not stated), the result in experiment [15], in [16], in experiment [13] and in experiment [14] was inactive.

`CN(C)C(=S)SSC(=S)N(C)C`: in [15], the compound was called inactive. For the same compound, the AC50 in experiment [13] is 0.00736 µM (active); in [14] it was 0.0103 µM (active).

On to `O=C(O)c1nc(Cl)ccc1Cl`, for which the outcome in experiment [1], in [2], in experiment [3], in experiment [4], in experiment [5] and in [6] was inactive. For the same compound, the result in experiment [7], in experiment [8], in experiment [9], in [10], in experiment [11] and in [12] was inactive. The outcome in [16] was inactive.

Turning to `CCOC(=O)CC(SP(=S)(OC)OC)C(=O)OCC` (configuration not stated), the outcome in [15] and in [13] was inactive. In addition, the AC50 in experiment [14] was 20.9 µM (active) and 15 µM (active).

Regarding `CCON=C(CC)C1=C(O)CC(c2c(C)cc(C)cc2C)CC1=O` (configuration not stated), the call in experiment [16] was inactive.

Regarding `CCCCNC(=O)n1c(NC(=O)OC)nc2ccccc21`, the result in experiment [15] and in [13] was inactive. In addition, the AC50 in experiment [14] was 15 µM (active).
